Data: PubChem BioAssay (EPA / NIEHS)
Inconclusive results are not listed. Calls of active or inactive are those of the source. The calls were made as follows, unless noted: active = hit-call score of the fitted dose curve at least 0.9, where 1 is the maximum; inactive = score below 0.9.

Assays:
[1] = molecular target: Glucocorticoid receptor (Homo sapiens) (UniProt P04150); assay: ATG_GR_TRANS: Attagene TRANS-FACTORIAL HepG2 Assay for human Glucocorticoid Receptor (GR) (AID 2282978; active = hit-call score of the fitted dose curve at least 0.9, where 1 is the maximum;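 also: activators score as hits since higher reporter transcript over DMSO is fitted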); details: HepG2 Attagene TRANS GR reporter, mRNA transcription
How it was run: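 HepG2 cells transiently transfected with multiplexed reporter units in which chimeric NR-GAL4 proteins drive GAL4-UAS reporters; 24 h compound exposure. Reporter mRNA measured by RT-PCR, 6-FAM labelling, HpaI digestion and capillary electrophoresis; gain-of-signal fitted versus DMSO.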

[2] = molecular target: Bile acid receptor (Homo sapiens) (UniProt Q96RI1); assay: ATG_FXR_TRANS: Attagene TRANS-FACTORIAL HepG2 Assay for Farnesoid X Receptor (FXR) (AID 2282979; active = hit-call score of the fitted dose curve at least 0.9, where 1 is the maximum;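 also: hits raise reporter mRNA above DMSO so AC50 marks FXR activation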); details: HepG2 Attagene TRANS FXR-GAL4 reporter transcription
How it was run: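 After 24 h chemical treatment of transfected HepG2 cells, GAL4-UAS reporter transcripts driven by an exogenous FXR-GAL4 fusion were measured by RT-PCR and capillary electrophoresis. Increases over DMSO were fitted.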

[3] = molecular target: Oxysterols receptor LXR-beta (Homo sapiens) (UniProt P55055); assay: ATG_LXRb_TRANS: Attagene TRANS-FACTORIAL HepG2 Assay for human Liver X Receptor beta (LXRb) (AID 2282981; active = hit-call score of the fitted dose curve at least 0.9, where 1 is the maximum); details: HepG2 Attagene TRANS GAL4-LXRb reporter, mRNA
How it was run: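 After 24 h chemical treatment of transfected HepG2 cells carrying exogenous NR-Gal4 chimeras, reporter mRNA was quantified by fluorescent RT-PCR and capillary electrophoresis; activity taken as increase over DMSO controls.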

[4] = molecular target: Hepatocyte nuclear factor 4-alpha (Homo sapiens) (UniProt P41235); assay: ATG_HNF4a_TRANS: Attagene TRANS-FACTORIAL HepG2 Assay for human Hepatocyte Nuclear Factor 4 alpha (HNF4a) (AID 2282982; active = hit-call score of the fitted dose curve at least 0.9, where 1 is the maximum); details: HepG2 HNF4a transactivation reporter, mRNA readout
How it was run: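 Activity of an exogenous HNF4a–Gal4 fusion scored as induced GAL4-UAS reporter transcripts after 24 h chemical exposure of transfected human HepG2 cells. Read-out via RT-PCR with 6-FAM labelling and capillary electrophoresis; rise over DMSO baseline.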

[5] = ATG_M_06_TRANS: Attagene TRANS-FACTORIAL HepG2 Assay for M06 Transcription Factor (Internal Marker) (AID 2282983; active = hit-call score of the fitted dose curve at least 0.9, where 1 is the maximum); details: HepG2 Attagene TRANS M06 internal marker reporter
How it was run: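 Multi-reporter-transfected HepG2, 24 h treatment; reporter transcripts quantified via RT-PCR, primer-extension labelling and CE. DMSO-normalized gain-of-signal fit.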

[6] = ATG_M_32_TRANS: Attagene TRANS-FACTORIAL HepG2 Assay for M32 Transcription Factor (Internal Marker) (AID 2282984; active = hit-call score of the fitted dose curve at least 0.9, where 1 is the maximum;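 also: transcript level of a background control reporter unit measured by RT-PCR and capillary electrophoresis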); details: HepG2 Attagene TRANS M32 internal marker reporter
How it was run: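 Internal background reporter in transfected HepG2: after 24 h chemical exposure, RNA reverse-transcribed, reporter cDNA amplified, fluorescently labelled and HpaI-cut, then sized by capillary electrophoresis. Gain of signal fitted against DMSO control.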

[7] = molecular target: Transcriptional activator Myb (Homo sapiens) (UniProt P10242); assay: ATG_Myb_CIS: Attagene CIS-FACTORIAL HepG2 Assay for human Myeloblastosis (Myb) Proto-Oncogene Transcription Factor (AID 2282986); details: HepG2 Attagene CIS-FACTORIAL Myb reporter transcription; actives raise or lower the signal
How it was run: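 HepG2 cells were transiently transfected with cis-regulated multiple reporter transcription units reflecting endogenous Myb activity, then exposed to compound for 24 hours. Reporter mRNA was measured by RT-PCR with capillary electrophoresis; bidirectional fitting versus DMSO baseline.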

[8] = molecular target: Nuclear respiratory factor 1 (Homo sapiens) (UniProt Q16656); assay: ATG_NRF1_CIS: Attagene CIS-FACTORIAL HepG2 Assay for human Nuclear Respiratory Factor 1 (NRF1) Orphan Gene (AID 2282987); details: HepG2 NRF1 cis-element reporter, Attagene multiplex; actives raise or lower the signal
How it was run: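 HepG2 cells transiently transfected with multiple reporter transcription units under cis-regulatory promoter control, so endogenous transcription-factor activity is read. After 24 h compound exposure, reporter mRNA quantified by RT-PCR, fluorescent labelling, HpaI digestion and capillary electrophoresis; bidirectional fitting versus DMSO.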

[9] = ATG_NFI_CIS: Attagene CIS-FACTORIAL HepG2 Assay for human Nuclear Factor I (NFI) (AID 2282989); details: HepG2 cis-regulatory reporter, NFI response element transcription; actives raise or lower the signal
How it was run: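 Reporter transcripts were measured by RT-PCR with fluorescent primer extension and capillary electrophoresis 24 h post-treatment. HepG2 cells carried transiently transfected cis-regulated reporter constructs reporting endogenous factor activity; gain or loss fitted against DMSO baseline.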

[10] = molecular target: Myc proto-oncogene protein (Homo sapiens) (UniProt P01106); assay: ATG_Myc_CIS: Attagene CIS-FACTORIAL HepG2 Assay for human Myelocytomatosis (Myc) Proto-Oncogene Transcription Factor (AID 2282990); details: HepG2, Attagene cis-reporter transcription factor activity; actives raise or lower the signal
How it was run: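 After 24 h chemical treatment of HepG2 cells carrying multiplexed cis-regulated reporter constructs, reporter transcripts quantified by RT-PCR and capillary electrophoresis of fluorescent fragments. Gain or loss fitted against DMSO baseline.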

[11] = ATG_NF_kB_CIS: Attagene CIS-FACTORIAL HepG2 Assay for human Nuclear Factor Kappa B (NF-kB) (AID 2282991); details: HepG2 Attagene cis-factorial NF-kB reporter mRNA; actives raise or lower the signal
How it was run: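 HepG2 cells transiently transfected with multiplexed cis-element reporter units measuring endogenous transcription factor activity; reporter mRNA read 24 h after dosing by RT-PCR, fluorescent labelling, HpaI digestion and capillary electrophoresis. Bidirectional fit against DMSO baseline.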

[12] = ATG_NRF2_ARE_CIS: Attagene CIS-FACTORIAL HepG2 Assay for human Nuclear Factor Erythroid 2 Related Factor 2 (NFR2) response to Antioxidant Response Elements (ARE) (AID 2282992); details: HepG2 Attagene ARE/NRF2 reporter, transcription factor activity; actives raise or lower the signal
How it was run: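 Endogenous transcription factor activity read out as reporter transcript levels (RT-PCR plus capillary electrophoresis, fluorescence) in transiently transfected HepG2 cells. Measured at 24 h after dosing; gain or loss of signal fitted versus DMSO.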

[13] = ATG_Oct_MLP_CIS: Attagene CIS-FACTORIAL HepG2 Assay for human Octamer-Binding Transcription Factor (Oct) (AID 2282993); details: HepG2 Attagene cis-factorial Oct reporter, mRNA; actives raise or lower the signal
How it was run: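 Readout is reporter transcript level from RT-PCR with fluorescent primer extension and capillary electrophoresis, fitted in both directions against DMSO. Transfected HepG2 reporter units report endogenous factor activity after 24 h dosing.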

[14] = molecular target: Cellular tumor antigen p53 (Homo sapiens) (UniProt P04637); assay: ATG_p53_CIS: Attagene CIS-FACTORIAL HepG2 Assay for human p53 Transcription Factor (AID 2282994); details: HepG2 p53 cis-element reporter, Attagene mRNA; actives raise or lower the signal
How it was run: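 Endogenous p53 activity read in transiently transfected HepG2 from a cis-element-driven reporter transcript after 24 h exposure. RNA reverse-transcribed, PCR-amplified, fluorescently labelled and sized by capillary electrophoresis; gain or loss fitted against DMSO baseline.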

[15] = BSK_3C_TissueFactor: BioMAP Diversity Plus: 3C Assay for Tissue Factor Biomarker Activity (AID 2282997); details: BioMAP 3C HUVEC, tissue factor biomarker readout; actives raise or lower the signal
How it was run: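 In this endothelial system, HUVEC are treated for 24 h and Tissue Factor is assessed by ELISA, normalised to DMSO.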

[16] = BSK_3C_VCAM1: BioMAP Diversity Plus: 3C Assay for Vascular cell adhesion molecule 1 (VCAM1) Biomarker Activity (AID 2282999); details: BioMAP 3C HUVEC, VCAM1 ELISA, cytokine-stimulated; actives raise or lower the signal
How it was run: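 Activity fitted in both directions relative to DMSO, with ELISA measurement of the surface marker on primary HUVEC (3C) at 24 h post-treatment; parallel SRB staining (0.1% SRB, TCA-fixed, 560 nm) flagged overt cytotoxicity.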

[17] = molecular target: Nuclear receptor subfamily 4 group A member 2 (Homo sapiens) (UniProt P43354); assay: ATG_NURR1_TRANS: Attagene TRANS-FACTORIAL HepG2 Assay for human Nuclear Receptor Related Protein 1 (NURR1) (AID 2282985; active = hit-call score of the fitted dose curve at least 0.9, where 1 is the maximum); details: HepG2 Attagene TRANS reporter, mRNA readout
How it was run: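 Reporter transcript induction, measured by RT-PCR with fluorescent labelling, HpaI digestion and capillary electrophoresis, after 24 hr dosing of human HepG2 cells transiently expressing an exogenous NR-Gal4 fusion with GAL4-UAS-driven reporters; DMSO as baseline.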

[18] = BSK_3C_uPAR: BioMAP Diversity Plus: 3C Assay for Urokinase-type plasminogen activator receptor (uPAR) Biomarker Activity (AID 2282998); details: BioMAP 3C HUVEC, uPAR biomarker ELISA; actives raise or lower the signal
How it was run: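 Cell-surface uPAR on HUVEC (3C system) read by ELISA at 24 h post-treatment, with DMSO as baseline and fitting in both directions. Parallel cultures stained with SRB to flag overt cytotoxicity.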

[19] = molecular target: Oxysterols receptor LXR-alpha (Homo sapiens) (UniProt Q13133); assay: ATG_LXRa_TRANS: Attagene TRANS-FACTORIAL HepG2 Assay for human Liver X Receptor alpha (LXRa) (AID 2282980; active = hit-call score of the fitted dose curve at least 0.9, where 1 is the maximum); details: HepG2 Attagene TRANS reporter, LXRa transactivation
How it was run: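 In this multiplexed TRANS system, compounds act on HepG2 cells carrying GAL4-UAS reporter units and a receptor-GAL4 fusion for 24 h. Induced reporter RNA is amplified, fluorescently labelled and sized by capillary electrophoresis, with DMSO as baseline.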

Measured: AC50

Sequence of Transcriptional activator Myb (Homo sapiens) (P10242 whole entry, looked up): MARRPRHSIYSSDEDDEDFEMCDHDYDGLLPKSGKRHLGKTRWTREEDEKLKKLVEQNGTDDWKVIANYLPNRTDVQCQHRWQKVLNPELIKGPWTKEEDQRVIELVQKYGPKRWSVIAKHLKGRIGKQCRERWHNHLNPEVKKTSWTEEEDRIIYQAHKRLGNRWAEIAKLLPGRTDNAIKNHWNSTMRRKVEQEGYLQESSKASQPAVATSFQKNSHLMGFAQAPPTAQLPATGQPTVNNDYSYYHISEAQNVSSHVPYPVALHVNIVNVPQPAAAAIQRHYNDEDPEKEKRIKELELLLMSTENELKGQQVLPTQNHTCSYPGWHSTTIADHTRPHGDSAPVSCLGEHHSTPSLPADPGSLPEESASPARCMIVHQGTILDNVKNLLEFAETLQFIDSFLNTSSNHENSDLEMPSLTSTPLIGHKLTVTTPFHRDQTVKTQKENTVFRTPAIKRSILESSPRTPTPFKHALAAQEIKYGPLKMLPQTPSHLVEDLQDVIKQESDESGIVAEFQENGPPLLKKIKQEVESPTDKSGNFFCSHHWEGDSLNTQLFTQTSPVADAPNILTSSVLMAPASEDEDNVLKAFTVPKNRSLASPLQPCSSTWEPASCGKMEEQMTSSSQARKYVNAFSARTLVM
Sequence of Myc proto-oncogene protein (Homo sapiens) (P01106 whole entry, looked up, the tested form may be a part): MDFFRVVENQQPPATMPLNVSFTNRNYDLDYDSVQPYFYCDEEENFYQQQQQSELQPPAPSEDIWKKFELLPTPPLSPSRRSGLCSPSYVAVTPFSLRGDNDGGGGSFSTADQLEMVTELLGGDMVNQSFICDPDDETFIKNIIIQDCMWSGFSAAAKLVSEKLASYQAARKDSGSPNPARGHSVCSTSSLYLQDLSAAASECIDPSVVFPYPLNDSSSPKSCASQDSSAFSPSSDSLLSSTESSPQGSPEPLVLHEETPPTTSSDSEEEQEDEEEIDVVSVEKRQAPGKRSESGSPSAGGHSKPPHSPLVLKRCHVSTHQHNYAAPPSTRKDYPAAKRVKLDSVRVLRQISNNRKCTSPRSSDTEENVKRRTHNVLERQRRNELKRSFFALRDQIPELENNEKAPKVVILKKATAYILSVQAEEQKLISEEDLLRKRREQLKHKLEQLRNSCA
Sequence of Cellular tumor antigen p53 (Homo sapiens) (P04637 whole entry, looked up): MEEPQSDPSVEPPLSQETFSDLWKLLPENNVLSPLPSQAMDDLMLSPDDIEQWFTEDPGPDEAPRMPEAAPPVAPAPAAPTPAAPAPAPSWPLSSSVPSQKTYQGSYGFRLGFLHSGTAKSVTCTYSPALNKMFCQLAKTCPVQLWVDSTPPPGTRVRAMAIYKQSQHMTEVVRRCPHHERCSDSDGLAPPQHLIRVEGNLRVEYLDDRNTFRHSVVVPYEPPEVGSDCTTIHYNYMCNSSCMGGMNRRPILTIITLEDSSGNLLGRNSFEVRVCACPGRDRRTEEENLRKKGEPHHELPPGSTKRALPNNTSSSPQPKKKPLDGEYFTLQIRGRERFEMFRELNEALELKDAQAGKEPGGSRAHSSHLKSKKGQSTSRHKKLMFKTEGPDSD
Sequence of Oxysterols receptor LXR-beta (Homo sapiens) (P55055 whole entry, looked up, the tested form may be a part): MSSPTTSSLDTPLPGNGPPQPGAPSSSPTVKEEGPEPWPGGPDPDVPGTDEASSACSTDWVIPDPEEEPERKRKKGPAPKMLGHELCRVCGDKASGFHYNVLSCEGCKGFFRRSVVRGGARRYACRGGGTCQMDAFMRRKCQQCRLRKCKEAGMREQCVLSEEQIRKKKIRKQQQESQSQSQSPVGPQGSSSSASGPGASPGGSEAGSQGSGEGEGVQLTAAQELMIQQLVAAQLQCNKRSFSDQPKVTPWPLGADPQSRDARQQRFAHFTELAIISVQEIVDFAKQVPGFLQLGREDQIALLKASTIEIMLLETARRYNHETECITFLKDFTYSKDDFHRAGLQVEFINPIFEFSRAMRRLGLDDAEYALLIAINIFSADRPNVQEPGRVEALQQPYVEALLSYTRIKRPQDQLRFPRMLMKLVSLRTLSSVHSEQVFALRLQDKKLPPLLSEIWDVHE
Sequence of Nuclear receptor subfamily 4 group A member 2 (Homo sapiens) (P43354 whole entry, looked up, the tested form may be a part): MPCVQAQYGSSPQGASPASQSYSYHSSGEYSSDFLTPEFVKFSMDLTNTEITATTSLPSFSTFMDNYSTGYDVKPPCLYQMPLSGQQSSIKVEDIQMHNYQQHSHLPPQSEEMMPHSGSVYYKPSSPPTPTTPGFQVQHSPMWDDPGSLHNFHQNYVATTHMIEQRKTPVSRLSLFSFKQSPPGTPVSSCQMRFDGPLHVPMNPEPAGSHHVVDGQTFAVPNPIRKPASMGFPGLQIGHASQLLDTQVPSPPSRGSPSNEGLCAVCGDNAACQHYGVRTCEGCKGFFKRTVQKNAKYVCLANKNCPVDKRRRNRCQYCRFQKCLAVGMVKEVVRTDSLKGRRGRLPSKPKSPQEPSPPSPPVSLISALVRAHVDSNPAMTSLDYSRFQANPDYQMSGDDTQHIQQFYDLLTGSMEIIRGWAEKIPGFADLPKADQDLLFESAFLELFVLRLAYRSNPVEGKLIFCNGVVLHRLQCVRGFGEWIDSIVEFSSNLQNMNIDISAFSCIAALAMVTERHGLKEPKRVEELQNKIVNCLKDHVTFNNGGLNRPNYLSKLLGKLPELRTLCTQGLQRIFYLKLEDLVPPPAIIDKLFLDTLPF
Sequence of Glucocorticoid receptor (Homo sapiens) (P04150 whole entry, looked up, the tested form may be a part): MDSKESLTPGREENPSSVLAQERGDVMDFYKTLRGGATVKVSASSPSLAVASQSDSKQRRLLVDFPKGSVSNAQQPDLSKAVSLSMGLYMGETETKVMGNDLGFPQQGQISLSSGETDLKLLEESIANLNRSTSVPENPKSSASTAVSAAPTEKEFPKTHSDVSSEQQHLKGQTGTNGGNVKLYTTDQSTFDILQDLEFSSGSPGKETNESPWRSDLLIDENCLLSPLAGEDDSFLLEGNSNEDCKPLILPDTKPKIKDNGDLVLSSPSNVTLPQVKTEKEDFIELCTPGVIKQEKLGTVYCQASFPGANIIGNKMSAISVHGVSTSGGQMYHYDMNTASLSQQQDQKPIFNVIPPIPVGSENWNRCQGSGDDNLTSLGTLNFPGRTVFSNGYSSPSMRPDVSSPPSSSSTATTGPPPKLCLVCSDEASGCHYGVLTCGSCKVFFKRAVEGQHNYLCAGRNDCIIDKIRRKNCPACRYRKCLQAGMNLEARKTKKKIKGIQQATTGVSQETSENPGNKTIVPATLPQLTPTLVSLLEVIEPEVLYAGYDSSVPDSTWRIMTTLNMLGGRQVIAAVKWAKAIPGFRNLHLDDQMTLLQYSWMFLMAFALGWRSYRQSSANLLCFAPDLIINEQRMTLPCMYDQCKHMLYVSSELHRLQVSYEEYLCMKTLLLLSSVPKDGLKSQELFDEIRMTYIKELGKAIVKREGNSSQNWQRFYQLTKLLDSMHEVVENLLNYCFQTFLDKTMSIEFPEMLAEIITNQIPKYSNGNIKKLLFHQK
Sequence of Hepatocyte nuclear factor 4-alpha (Homo sapiens) (P41235 whole entry, looked up, the tested form may be a part): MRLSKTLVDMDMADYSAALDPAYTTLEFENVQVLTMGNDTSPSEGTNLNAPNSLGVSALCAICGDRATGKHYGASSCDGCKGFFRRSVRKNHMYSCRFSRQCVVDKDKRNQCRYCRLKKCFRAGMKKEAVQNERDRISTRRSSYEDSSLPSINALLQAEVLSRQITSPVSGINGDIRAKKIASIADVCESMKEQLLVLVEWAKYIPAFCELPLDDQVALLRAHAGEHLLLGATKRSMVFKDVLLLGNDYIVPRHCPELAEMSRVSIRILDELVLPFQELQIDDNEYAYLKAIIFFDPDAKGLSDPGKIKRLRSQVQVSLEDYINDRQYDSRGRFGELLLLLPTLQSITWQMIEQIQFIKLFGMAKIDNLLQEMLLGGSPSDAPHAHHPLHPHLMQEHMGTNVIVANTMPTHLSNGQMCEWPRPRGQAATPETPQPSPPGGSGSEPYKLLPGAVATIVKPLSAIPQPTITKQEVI
Sequence of Nuclear respiratory factor 1 (Homo sapiens) (Q16656 whole entry, looked up): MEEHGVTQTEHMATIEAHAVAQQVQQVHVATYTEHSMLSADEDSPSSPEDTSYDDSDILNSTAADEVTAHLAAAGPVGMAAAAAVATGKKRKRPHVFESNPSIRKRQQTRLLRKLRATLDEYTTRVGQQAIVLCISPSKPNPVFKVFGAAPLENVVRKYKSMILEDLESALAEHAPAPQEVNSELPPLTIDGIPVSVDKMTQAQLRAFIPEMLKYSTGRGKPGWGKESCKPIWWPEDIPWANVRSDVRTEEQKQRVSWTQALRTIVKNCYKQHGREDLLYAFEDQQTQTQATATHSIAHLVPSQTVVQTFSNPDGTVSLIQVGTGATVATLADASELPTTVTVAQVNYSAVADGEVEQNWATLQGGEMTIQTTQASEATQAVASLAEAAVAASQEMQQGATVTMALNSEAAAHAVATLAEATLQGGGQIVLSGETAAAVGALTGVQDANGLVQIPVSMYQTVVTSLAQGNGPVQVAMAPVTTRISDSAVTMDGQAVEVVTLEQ
Sequence of Bile acid receptor (Homo sapiens) (Q96RI1 whole entry, looked up, the tested form may be a part): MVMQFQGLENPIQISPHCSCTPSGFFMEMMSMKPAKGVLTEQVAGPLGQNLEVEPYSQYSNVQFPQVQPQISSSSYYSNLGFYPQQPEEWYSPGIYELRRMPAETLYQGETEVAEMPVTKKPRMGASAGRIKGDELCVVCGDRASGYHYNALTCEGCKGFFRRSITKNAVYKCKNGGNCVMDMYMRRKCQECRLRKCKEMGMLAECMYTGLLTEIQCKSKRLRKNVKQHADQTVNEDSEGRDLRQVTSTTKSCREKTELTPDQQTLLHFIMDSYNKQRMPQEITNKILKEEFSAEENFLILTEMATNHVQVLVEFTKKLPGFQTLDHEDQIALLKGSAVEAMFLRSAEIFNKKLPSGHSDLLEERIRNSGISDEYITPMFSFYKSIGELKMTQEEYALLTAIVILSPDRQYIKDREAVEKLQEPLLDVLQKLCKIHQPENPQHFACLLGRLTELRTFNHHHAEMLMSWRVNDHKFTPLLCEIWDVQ

NS(=O)(=O)C(F)(F)C(F)(F)C(F)(F)C(F)(F)C(F)(F)C(F)(F)F
not listed: [17] | [18] | [19]
inactive: all other assays above

O=C(c1ccccc1)c1ccc(O)cc1O
active: [12] 66.8 µM
not listed: [19]
inactive: all other assays above

C=CCOC(=O)CC(C)C
not listed: [4] | [15] | [16] | [17] | [18] | [19]
inactive: all other assays above

O=C(Cl)c1ccc(Cl)cc1Cl
not listed: [3] | [15] | [16] | [18]
inactive: all other assays above

Oc1ccc(C2(c3ccc(O)c(C4CCCCC4)c3)CCCCC2)cc1C1CCCCC1
active: [7] 51.3 µM | [9] 8.18 µM | [12] 6.2 µM
not listed: [3] | [15] | [16] | [17] | [18] | [19]
inactive: all other assays above

O=C1C=CC(=O)N1c1ccc(Cc2ccc(N3C(=O)C=CC3=O)cc2)cc1
active: [8] 60.1 µM | [11] 11.2 µM | [12] 33.4 µM | [15] 5.47 µM | [16] 7.45 µM
not listed: [3] | [5] | [6] | [18]
inactive: all other assays above

CCOCOCC
not listed: [4] | [5] | [15] | [16] | [18] | [19]
inactive: all other assays above

OCC(F)(F)C(F)(F)C(F)(F)C(F)(F)C(F)(F)C(F)(F)CO
not listed: [4] | [19]
inactive: all other assays above
